Inconclusive results are not listed. Unmarked numbers belong to inactive results. Active and inactive are the calls of the source. Calls follow the shape of the dose curve; as a rule, active = well fitted cell-killing curve with a large enough effect in the repeat runs; inconclusive = weak or mixed curves, or effect the other way; inactive = no such curve, though single readings can be large or run the other way.

These results are taken from PubChem BioAssay (Tox21).
% is scaled to controls: 0 for no effect and ±100 for the full control effect.

The assay can be described thus: qHTS assay to identify small molecule agonists of the RXR signaling pathway - cell viability counter screen (AID 1159529). Also: nearly all actives have a fitted effect of over 50% in size. The conditions noted are these: RXR-alpha-bla HEK293T viability, CellTiter-Glo, 16 h; series mostly up to 76.8 µM; activity change, negative = cytotoxicity: at the top concentration. From the text: National Center for Advancing Translational Sciences [NCATS]
NIH Chemical Genomics Center [NCGC]
U.S. Environmental Protection Agency [EPA]
National Institutes of Environmental Health Sciences [NIEHS]
National Toxicology Program [NTP]
U.S. Food and Drug Administration [FDA]
The Retinoid X receptor (RXR), a nuclear hormone receptor expressed in liver, spleen, placenta, epidermis, central nervous system. These receptors are able to form homo and heterodimers with other nuclear receptors and due to this heterodimerizing ability, RXR functions as master regulators producing diverse physiological effects. Three subtypes of RXR exist; alpha, beta and gamma. Retinoid X receptor alpha (RXR-alpha) has potential roles in metabolic signaling pathways, skin alopecia, dermal cysts, cardiac development, insulin sensitization etc. Therefore screening environmental chemicals on RXR-alpha signaling can be used for the studies focused on such therapeutic applications. For quantification of RXR-alpha ligands signaling, GeneBLAzer RXR alpha-UAS-bla HEK 293T (Life Technologies, Carlsbad, CA) cells containing a beta-lactamase reporter-gene under control of Retinoid X receptor-alpha response element were used to screen Tox21 10K library. The cytotoxicity of the Tox21 compound library against the RXR-alpha HEK 293T cell line was tested in parallel by measuring cell viability using CellTiter-Glo assay (Promega Corporation, Madison, WI) in the same wells.
Tox21 Assay Protocol Summary:
RXR-alpha HEK 293T cells were dispensed at 2,000 cells/6 uL of assay medium containing 2% charcoal-stripped FBS using a Multidrop Combi (ThermoFisher Scientific, Waltham, MA) dispenser. The assay was performed in black wall/clear-bottom 1536-well plates (Greiner Bio-One North America Inc. Monroe, NC). Tetraoctyl ammonium bromide was used as a positive control in the cytotoxicity screen. After the assay plates were incubated at 37 C and 5% CO2 for 5 hr, 23 nL of compounds dissolved in DMSO, positive control or DMSO only were transferred to the assay plate by a Pintool station (Kalypsys, San Diego, CA). The assay plates were incubated at 37 C and 5% CO2 for 16 hr. One uL of LiveBLAzer B/G FRET substrate (Life Technologies) was added using a Flying Reagent Dispenser (FRD) (Aurora Discovery, San Diego, CA) and the plates were incubated at room temperature for 2 hr. Fluorescence intensity (405 nm excitation, 460/530 nm emission) was measured using an Envision plate reader (PerkinElmer, Shelton, CT). For cytotoxicity, 4 uL/well of CellTiter-Glo reagent was added into the assay plates using an FRD. After 30 min incubation at room temperature, the luminescence intensity was measured using a ViewLux plate reader (PerkinElmer).
Background: Quantitative high-throughput screening tests each substance at several concentrations.
Regarding `Oc1ccc(Cl)cc1`, the call was inactive.
`CCCCC(CC)C(=O)Cl` (stereo not given): the outcome was inactive.
Regarding `O=P1(NCCCl)OCCCN1CCCl` (stereo not given), the outcome was inactive.
Consider `CN(C)C(=O)Nc1cccc(C(F)(F)F)c1`, for which the result was inactive.
On to `CCOP(=S)(OCC)Oc1ccc([N+](=O)[O-])cc1`, for which the result was inactive.
Take `C=CCN=C=S`: the result was inactive.
Consider `ClCCOCCCl`, for which the compound was called inactive.
On to `Nc1cccc(Cl)c1`, for which the compound was classed as inactive.
On to `Cc1cccc(N)c1`, for which the compound was called inactive.
As for `COP(=S)(OC)Oc1ccc(SC)c(C)c1`, the compound was classed as inactive.
As for `COC(=O)Nc1cccc(OC(=O)Nc2cccc(C)c2)c1`, the result was inactive.
On to `c1ccc2c(c1)CCCC2`, for which the compound was classed as inactive.
For the compound `CNC(=O)O/N=C/C(C)(C)SC`, the result was inactive.
For `Nc1cc(Cl)cc(Cl)c1`, the compound was classed as inactive.
Take `Nc1nc(N)nc(NC2CC2)n1`: the compound was classed as inactive.
With `OCc1ccco1`, the call was inactive.
Consider `CN(C)CCC#N`, for which the “activity change, negative = cytotoxicity” value is -8.47%.
With `O=C(O)C(Br)Br`, the result was inactive.
In the case of `CNC(=O)Oc1cccc2ccccc12`, the compound was called inactive.
On to `Cc1ccc(N=C=O)cc1N=C=O`, for which the “activity change, negative = cytotoxicity” value is -3.11%.
On to `O=[N+]([O-])c1ccc(Cl)c(Cl)c1`, for which the compound was classed as inactive.
Take `COC(C)(C)CCCC(C)C/C=C/C(C)=C/C(=O)OC(C)C` (stereo not given): the result was inactive.
For `Sc1ccccc1`, the compound was classed as inactive.
On the same count and under the same terms, the result for `C=CC(=O)OCCCCCC(C)C` reads “inactive”; that for `Cc1cccc(C)c1N`, “inactive”.
With `C/C=C/c1ccc2c(c1)OCO2`, the call was inactive.
`CNC(=O)O/N=C(\SC)C(=O)N(C)C`: the compound was called inactive.
`OCC(O)CCl` (stereo not given): the compound was classed as inactive.
In the case of `FC(F)(F)c1ccc(Cl)cc1`, the result was inactive.
Take `Oc1c(Br)cc(Br)cc1Br`: the “activity change, negative = cytotoxicity” value is -9.43% [at 35.3 µM].
As to `O=[N+]([O-])c1ccc(Cl)cc1`, the result was inactive.
Take `Cl[C@H]1OCCO[C@@H]1Cl`: the result was inactive.
As for `Clc1cnc(Oc2ccc(Oc3ncc(Cl)cc3Cl)cc2)c(Cl)c1`, the call was inactive.
In the case of `N#Cc1ccccn1`, the outcome was inactive.
As for `Cc1cc(O)ccc1Cl`, the result was inactive.
As to `Nc1ccc([As](=O)(O)O)cc1`, the outcome was inactive.
For `CCOP(=S)(OCC)Oc1cc(C)nc(C(C)C)n1`, the outcome was inactive.
Regarding `CN(C)C(=O)Cl`, the result was inactive.
On the same count and under the same terms, next, `C=CC#N`: “inactive”; `CN(C)C(=O)C(c1ccccc1)c1ccccc1`: “inactive”.
